Reference: PubChem BioAssay (NCATS)
Inconclusive results are not listed. Where a call stands in place of a potency, no number is given. The source holds several records for some structures; these can differ, active in one and inactive in another. Active and inactive are the calls of the source. Unless noted, calls come from the whole dose curve; as a rule, active = well fitted curve in the direction sought with a large enough effect; inconclusive = small, poorly fitted or top-dose-only effect, or another doubt; inactive = no such curve, though single readings can be large; an effect the other way counts as inactive or inconclusive.

Legend:
[1] = qHTS for Inhibitors of Plasmodium falciparum (DD2) proliferation (AID 504314);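 note: parasite DNA measured by SYBR Green fluorescence after red cell lysis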
In short: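 Erythrocytes infected with P. falciparum Dd2 (0.3% parasitemia, 2.5% hematocrit) exposed to compound 72 h at 37C, 5% CO2. Parasite DNA quantified by SYBR Green fluorescence after saponin/Triton lysis overnight; normalized to 0.29 uM artemisinin and DMSO.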

[2] = qHTS for Inhibitors of Plasmodium falciparum (GB4) proliferation (AID 504315); note: nearly all actives have a fitted effect of over 50% in size; note: potency is the fitted concentration of half-maximal effect
In short: (§1)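 Erythrocytes infected with P. falciparum line (0.3% parasitemia, 2.5% hematocrit final) incubated with compounds 72 h at 37 °C, 5% CO2; SYBR Green lysis buffer added, fluorescence read next day. Normalized to 0.29 uM artemisinin and DMSO.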

[3] = qHTS for Inhibitors of Plasmodium falciparum (7G8) proliferation (AID 504316); note: nearly all actives have a fitted effect of over 65% in size; note: potency is the fitted concentration of half-maximal effect
In short: as §1

[4] = qHTS for Inhibitors of Plasmodium falciparum (HB3) proliferation (AID 504318); note: nearly all actives have a fitted effect of over 60% in size
In short: as §1

[5] = qHTS for Inhibitors of Plasmodium falciparum (CP250) proliferation (AID 504320)
In short: as §1

[6] = target: Atrial natriuretic peptide receptor 1 (Homo sapiens) (UniProt P16066); assay: Natriuretic polypeptide receptor (hNpr1) antagonism - Pilot CMLD screen (AID 1347052; calls by dose curve;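 note: HEK293 cells with hNpr1 stimulated by hNppA peptide at 0.1 nM; cGMP level read as GloSensor luciferase luminescence after agonist stimulation; series mostly up to about 9.2 µM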)
Atrial natriuretic peptide receptor 1 (Homo sapiens), sequence (P16066 whole entry, looked up): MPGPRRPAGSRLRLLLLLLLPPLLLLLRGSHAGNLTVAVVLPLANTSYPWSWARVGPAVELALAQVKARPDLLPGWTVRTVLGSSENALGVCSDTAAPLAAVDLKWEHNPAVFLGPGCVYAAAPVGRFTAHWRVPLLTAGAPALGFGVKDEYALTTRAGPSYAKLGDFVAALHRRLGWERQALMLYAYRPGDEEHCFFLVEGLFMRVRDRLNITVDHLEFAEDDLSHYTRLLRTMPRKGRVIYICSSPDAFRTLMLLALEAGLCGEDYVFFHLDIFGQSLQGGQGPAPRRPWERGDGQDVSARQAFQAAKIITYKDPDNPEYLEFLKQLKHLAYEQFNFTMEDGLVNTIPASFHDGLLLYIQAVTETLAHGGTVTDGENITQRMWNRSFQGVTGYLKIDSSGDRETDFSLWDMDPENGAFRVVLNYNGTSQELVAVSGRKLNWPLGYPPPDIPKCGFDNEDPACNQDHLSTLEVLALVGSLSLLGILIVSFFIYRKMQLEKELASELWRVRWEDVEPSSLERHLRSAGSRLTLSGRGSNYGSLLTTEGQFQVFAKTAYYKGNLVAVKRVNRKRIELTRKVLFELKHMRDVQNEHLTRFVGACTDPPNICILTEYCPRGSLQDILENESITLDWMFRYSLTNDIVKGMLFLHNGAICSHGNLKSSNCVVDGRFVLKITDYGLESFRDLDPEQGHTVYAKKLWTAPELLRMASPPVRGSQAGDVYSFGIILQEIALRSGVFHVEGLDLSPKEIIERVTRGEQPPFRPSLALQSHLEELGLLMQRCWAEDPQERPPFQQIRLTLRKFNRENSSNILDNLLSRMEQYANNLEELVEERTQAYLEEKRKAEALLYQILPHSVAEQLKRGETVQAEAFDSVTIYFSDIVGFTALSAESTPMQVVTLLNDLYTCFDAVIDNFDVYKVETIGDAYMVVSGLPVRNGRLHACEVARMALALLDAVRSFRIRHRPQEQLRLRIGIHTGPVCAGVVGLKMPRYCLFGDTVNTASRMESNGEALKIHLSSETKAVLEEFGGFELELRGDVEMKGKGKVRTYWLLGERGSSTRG

Compound	Potency [1]	Potency [2]	Potency [3]	Potency [4]	Potency [5]	Potency [6]	activity, negative = inhibition [1]
COC(=O)CC=C[C@H](C)[C@@H](OCc1ccccc1Br)C(C)C	inactive	inactive	inactive	inactive	inactive	inactive	
CCOC(=O)N1C2=NC(C(=O)OC)=C(C(=O)OC)[C@@H]3Nc4ccccc4[C@]23C[C@H]1C(=O)OC		1.9 µM (active) and inactive	inactive	inactive	inactive	inactive	-0.255% [at 1.12 µM] (inactive)
C=CCOC(=O)N[C@H](c1ccccc1)C(C(C)=O)C(C)=O	inactive	inactive	inactive	inactive	inactive	inactive	
COC(=O)C1=C[C@@H]([C@@H](C)[C@H](OC)c2ccccc2Br)[C@@H]2OCCC[C@H]12	inactive	inactive	inactive	inactive	inactive	inactive	
COC1=CC2C(=O)C(C(c3ccccc3)C2C)C1(C)O (configuration not stated)	inactive	inactive	inactive	inactive	inactive	inactive	
CC1(C)O[C@H]2O[C@H]([C@H](O)CON=C3[C@H]4CCn5c(=O)n(-c6ccccc6)c(=O)n5[C@@H]4[C@H](O)[C@@H]4O[C@H]34)[C@H](O)[C@@H]2O1	inactive	inactive	inactive	inactive	inactive	inactive	
CCCCC1=CC2=CC(=O)C(C)(O)C(=O)C2=CO1 (configuration not stated)	inactive	inactive	inactive	inactive	inactive	inactive	
CO[C@H](c1ccccc1Br)[C@H](C)C=CCCO	inactive	inactive	inactive	inactive	inactive	inactive	
COC(=O)N[C@@H](c1ccc(Br)cc1)C(C(=O)OC)C(=O)OC	inactive	inactive	inactive	inactive	inactive	inactive	
COC1=C[C@H](C(=O)NCc2ccc(OC)cc2)C(C)C(c2ccccc2)CC1=O (some centres not stated)	inactive	inactive	inactive	inactive	inactive	inactive	
CCN1C(=O)N[C@@H](c2ccccc2)[C@H](C(=O)OC)[C@H]1C	inactive	inactive	inactive	inactive	inactive	inactive	
CC1(OC(=O)C2CCCC2)C(=O)C=C2C=C(c3ccsc3)N(CC3CC3)C=C2C1=O (configuration not stated)		inactive	inactive	inactive	inactive	inactive	-6.74% [at 1.12 µM] (inactive)
C[C@H]1Cc2c(COc3ccccc3)nc3c(c2CO1)CN(C(=O)c1cccnc1)CC3		inactive	inactive	inactive	inactive	inactive	0.654% [at 1.12 µM] (inactive)
O=C(NN=C1C[C@@H](O)[C@H](O)[C@H]2[C@@H]3C(=O)N(C4CCCCC4)C(=O)[C@@H]3CC[C@H]12)OCc1ccccc1	inactive	inactive	inactive	inactive	inactive	inactive	
COC[C@H]1O[C@@H]2O[C@@H]1[C@@H](C=Cc1ccccc1)C[C@H]2C	inactive	inactive	inactive	inactive	inactive	inactive	
CCOC(=O)CN1C(=O)[C@]2(OCCC=C[C@@H]2C)c2c(Br)cccc21	inactive	inactive	inactive	inactive	inactive	inactive	
COC(=O)CC1c2ccccc2C=C(C2CC2)N1C(=O)OC (configuration not stated)	inactive	inactive	inactive	inactive	inactive	inactive	
CCN(CC)CCCN1C=C2C(=O)C(C)(OC(=O)C3CCCC3)C(=O)C=C2C=C1c1ccsc1 (configuration not stated)		inactive	inactive	inactive	inactive	inactive	-4.1% [at 1.12 µM] (inactive)
COC(=O)c1nnc(N[C@@H](Cc2c[nH]c3ccccc23)C(=O)OC)nc1C(=O)OC	inactive	inactive	inactive	inactive	inactive	inactive	
Cc1cc2c(nc1C)CCCCN2C[C@H](C)ON=C[C@@H](C)[C@H](OCc1ccccc1)C(C)C	inactive	inactive	inactive	inactive	inactive	inactive	
C=CCCN1C=C(C(=O)OCC)C(c2ccccc2)NC1=O (configuration not stated)	inactive	inactive	inactive	inactive	inactive	inactive	
COc1cccc2c1[C@H](C=Cc1ccccc1)[C@@H]([C@H](O)COC(C)=O)OC2	inactive	inactive	inactive	inactive	inactive	inactive	
C[C@@H]1[C@@H](c2ccccc2)Cc2nc3ccccc3nc2C[C@H]1C(=O)N1CCCC1	inactive	inactive	inactive	inactive	inactive	inactive	
COc1ccc(COC(=O)NN=C2C[C@@H](O)[C@@H](O)[C@@H]3[C@H]4C(=O)N(C5CCCCC5)C(=O)[C@@H]4CC[C@H]23)cc1	inactive	inactive	inactive	inactive	inactive	inactive	

Compound	Potency [1]	Potency [2]	Potency [3]	Potency [4]	Potency [5]	Potency [6]	activity, negative = inhibition [1]
COC(=O)N[C@@H](c1ccco1)[C@]1(C(=O)OC)CCCC1=O	inactive	inactive	inactive	inactive	inactive	inactive	
O=C1CCC=C1C(O)CCc1ccccc1 (configuration not stated)	inactive	inactive	inactive	inactive	inactive	inactive	
CSc1nnc2c(n1)C[C@H](c1ccccc1)[C@@H](C)[C@@H](C(=O)N1CCCC1)C2	inactive	inactive	inactive	inactive	inactive	inactive	
CCOC(=O)NN=C1C[C@@H](O)[C@@H](O)[C@@H]2[C@H]3C(=O)N(c4cccc(Oc5ccccc5)c4)C(=O)[C@@H]3CC[C@@H]12	inactive	inactive	inactive	inactive	inactive	inactive	
C=CCN1C(=O)[C@]2(OCCC=C[C@H]2C)c2ccccc21	inactive	inactive	inactive	inactive	inactive	inactive	
COC(=O)C1=C(C)N(Cc2ccccc2)C(=NCc2ccc(OC)cc2)NC1c1ccccc1 (configuration not stated)	inactive	inactive	inactive	inactive	inactive	inactive	
COc1ccc(-c2nc(-c3ccccc3)oc2Nc2ccccc2C)cc1	inactive	inactive	inactive	inactive	inactive	inactive	
COCCN1C(=O)C2=C(C1=O)C1N(C)c3ccccc3[C@@]13C[C@@H](CO)N(C(C)=O)C3=N2 (some centres not stated)	inactive	inactive	inactive	inactive	inactive	inactive	
COC(=O)NC(CCc1ccccc1)C(C(=O)OC)C(=O)OC (configuration not stated)	inactive	inactive	inactive	inactive	inactive	inactive	
CCN1C(=O)NC(c2cccc(C(F)(F)F)c2)C(C(=O)OC)=C1C (configuration not stated)	inactive	inactive	inactive	inactive	inactive	inactive	
COC1=CC2C(=O)C(C(c3ccccc3)C2C)C1(O)c1cccc(OC)c1 (configuration not stated)	inactive	inactive	inactive	inactive	inactive	inactive	
CCN1C(=NCc2ccc(OC)cc2)NC(c2cccc(C(F)(F)F)c2)C(C(=O)OC)=C1C (configuration not stated)	inactive	inactive	inactive	inactive	inactive	inactive	
COC(=O)C(Cc1cc(Br)c(OC)c(Br)c1O)=NO	inactive	inactive	inactive	inactive	inactive	inactive	
COc1ccc([C@]23Cc4cc(C#N)ccc4[C@H](O2)c2c(c4ccc(OC)cc4oc2=O)O3)cc1	inactive	inactive	1.69 µM (active) and inactive	inactive	inactive	inactive	
CC#CCN1C(=O)NC(c2ccccc2)C(C#N)=C1C (configuration not stated)	inactive	inactive	inactive	inactive	inactive	inactive	
COC(=O)[C@H](Cc1ccccc1)NC(=O)O[C@H]1C(=O)c2ccc(OC)cc2O[C@@H]1c1ccc2c(c1)OCO2	inactive	inactive	inactive	inactive	inactive	inactive	
O=C1[C@H]2[C@@H]3[C@@H](O)[C@H](O)CC(=NOCc4ccccc4)[C@@H]3CC[C@H]2C(=O)N1C1CCCCC1	inactive	inactive	inactive	inactive	inactive	inactive	
COCC(=O)N1CCc2nc(-c3ccccc3)c3c(c2C1)CO[C@@H](C)C3	inactive	inactive	inactive	inactive	inactive	inactive	
COC(=O)N[C@H](CC(C)=O)c1ccc2c(c1)OCO2	inactive	inactive	inactive	inactive	inactive	inactive	
COC(=O)N[C@@H](c1ccco1)[C@]1(C(C)=O)CCCC1=O	inactive	inactive	inactive	inactive	inactive	inactive	
COC(=O)C1=C(C(=O)OC)[C@@H]2N(C)c3ccccc3[C@@]23C[C@@H](C(=O)OC)N(C(=O)NCCBr)C3=N1	inactive	inactive	inactive	inactive	inactive	inactive	
C=C(CCN1C=C(C(C)=O)C(c2ccccc2)NC1=O)c1ccccc1 (configuration not stated)	inactive	inactive	inactive	inactive	inactive	inactive	
O=C(NN=C1C[C@@H](O)[C@H](O)[C@H]2[C@@H]3C(=O)N(c4cccc(Oc5ccccc5)c4)C(=O)[C@@H]3CC[C@H]12)OCc1ccccc1	inactive	inactive	inactive	inactive	inactive	inactive	
